Among all 5,500 compounds or so, about 2,000 (36%) were called active. Not shown: some 18% with an inconclusive outcome. No stated cut-off is given here; in the data, active means normalized growth mostly below about 0.91 (no sharp cut-off); inconclusive means no clear call, values can overlap the other calls; inactive means mostly above about 0.92. Some of the results follow.
Experiment: chemical genetic growth profiling, strain panel (AID 1159580);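 further: tested at 20 µM; growth read once vehicle control cultures reached saturation at 30 °C; 1 = growth at the plate median or of vehicle wells; lower values mean less growth of the strain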
Conditions: growth OD

Measured: normalized growth

OC[C@@H](O)[C@@H](O[C@@H]1O[C@H](CO)[C@@H](O)[C@H](O)[C@H]1O)[C@H](O)[C@@H](O)CO
inactive: S. cerevisiae deletion strains, locus YJR075W, strain HOC1, active compounds read low 1.01 | S. cerevisiae deletion strains, locus YKL009W, strain mrt4, active compounds read low 1.02 | S. cerevisiae deletion strains, locus YKL068W, active compounds read low 0.999 | S. cerevisiae deletion strains, locus YKL085W, strain MDH1 (second series), active compounds read low 0.998 | S. cerevisiae deletion strains, locus YKL085W, strain MDH1, active compounds read low 0.998 | S. cerevisiae deletion strains, locus YKL160W, strain elf1, active compounds read low 1.02 | S. cerevisiae deletion strains, locus YKL190W, strain CNB1, active compounds read low 1 | S. cerevisiae deletion strains, locus YKR001C, strain vps1, active compounds read low 1.02 | S. cerevisiae deletion strains, locus YKR026C, strain gcn3, active compounds read low 0.991 | S. cerevisiae deletion strains, locus YKR091W, strain srl3, active compounds read low 0.996 | S. cerevisiae deletion strains, locus YLL001W, strain dnm1, active compounds read low 1.01 | S. cerevisiae deletion strains, locus YLL026W, active compounds read low 0.994 | S. cerevisiae deletion strains, locus YLL041C, strain sdh2, active compounds read low 0.989 | S. cerevisiae deletion strains, locus YLR027C, strain aat2, active compounds read low 0.997 | S. cerevisiae deletion strains, locus YLR039C, strain RIC1, active compounds read low 1.06 | S. cerevisiae deletion strains, locus YLR058C, strain SHM2, active compounds read low 1.01 | S. cerevisiae deletion strains, locus YLR102C, strain apc9, active compounds read low 1.01 | S. cerevisiae deletion strains, locus YLR113W, strain HOG1, active compounds read low 0.99 | S. cerevisiae deletion strains, locus YLR221C, strain rsa3, active compounds read low 1.04 | S. cerevisiae deletion strains, locus YLR258W, strain gsy2, active compounds read low 1 | S. cerevisiae deletion strains, locus YLR262C, strain YPT6 (second series), active compounds read low 1.01 | S. cerevisiae deletion strains, locus YLR262C, strain YPT6, active compounds read low 1.05 | S. cerevisiae deletion strains, locus YLR268W, strain sec22, active compounds read low 0.999 | S. cerevisiae deletion strains, locus YLR320W, strain mms22, active compounds read low 1.04 | S. cerevisiae deletion strains, locus YLR330W, strain CHS5, active compounds read low 1.01 | S. cerevisiae deletion strains, locus YLR342W, strain FKS1 (second series), active compounds read low 1.12 | S. cerevisiae deletion strains, locus YLR342W, strain FKS1, active compounds read low 0.974 | S. cerevisiae deletion strains, locus YLR357W, strain rsc2, active compounds read low 0.958 | S. cerevisiae deletion strains, locus YLR370C, strain arc18, active compounds read low 0.996 | S. cerevisiae deletion strains, locus YLR371W, strain rom2, active compounds read low 1.01 | S. cerevisiae deletion strains, locus YLR384C, strain iki3, active compounds read low 0.999 | S. cerevisiae deletion strains, locus YLR418C, strain cdc73, active compounds read low 0.974 | S. cerevisiae deletion strains, locus YML016C, strain PPZ1, active compounds read low 1.01 | S. cerevisiae deletion strains, locus YML032C, strain rad52, active compounds read low 1.05 | S. cerevisiae deletion strains, locus YML120C, strain ndi1, active compounds read low 0.985 | S. cerevisiae deletion strains, locus YML124C, strain tub3, active compounds read low 1.01 | S. cerevisiae deletion strains, locus YMR058W, strain fet3, active compounds read low 0.99 | S. cerevisiae deletion strains, locus YMR078C, strain ctf18, active compounds read low 1.02 | S. cerevisiae deletion strains, locus YMR125W, strain sto1, active compounds read low 0.938 | S. cerevisiae deletion strains, locus YMR129W, active compounds read low 0.992 | S. cerevisiae deletion strains, locus YMR205C, strain PFK2, active compounds read low 1.03 | S. cerevisiae deletion strains, locus YMR223W, strain ubp8, active compounds read low 1.06 | S. cerevisiae deletion strains, locus YMR231W, strain pep5, active compounds read low 0.983 | S. cerevisiae deletion strains, locus YMR263W, strain SAP30, active compounds read low 1.02 | S. cerevisiae deletion strains, locus YMR307W, strain GAS1, active compounds read low 1.1 | S. cerevisiae deletion strains, locus YNL067W, strain RPL9B, active compounds read low 0.998 | S. cerevisiae deletion strains, locus YNL071W, strain lat1, active compounds read low 0.986 | S. cerevisiae deletion strains, locus YNL128W, strain TEP1, active compounds read low 0.985 | S. cerevisiae deletion strains, locus YNL153C, strain GIM3, active compounds read low 1 | S. cerevisiae deletion strains, locus YNL183C, strain NPR1, active compounds read low 0.982 | S. cerevisiae deletion strains, locus YNL209W, strain ssb2, active compounds read low 0.999 | S. cerevisiae deletion strains, locus YNL233W, strain BNI4, active compounds read low 1.02 | S. cerevisiae deletion strains, locus YNL248C, strain rpa49, active compounds read low 0.976 | S. cerevisiae deletion strains, locus YNL250W, strain rad50, active compounds read low 1.02 | S. cerevisiae deletion strains, locus YNL271C, strain bni1, active compounds read low 1.03 | S. cerevisiae deletion strains, locus YNL298W, strain CLA4, active compounds read low 1.02 | S. cerevisiae deletion strains, locus YNL307C, strain MCK1, active compounds read low 1.03 | S. cerevisiae deletion strains, locus YNL322C, strain KRE1 (second series), active compounds read low 0.991 | S. cerevisiae deletion strains, locus YNL322C, strain KRE1, active compounds read low 1.01 | S. cerevisiae deletion strains, locus YNR049C, strain mso1, active compounds read low 0.993 | S. cerevisiae deletion strains, locus YNR052C, strain pop2, active compounds read low 1.01 | S. cerevisiae deletion strains, locus YOL006C, strain TOP1, active compounds read low 1.07 | S. cerevisiae deletion strains, locus YOL012C, strain htz1 1.19 | S. cerevisiae deletion strains, locus YOL147C, strain pex11, active compounds read low 1.01 | S. cerevisiae deletion strains, locus YOR001W, strain rrp6, active compounds read low 0.968 | S. cerevisiae deletion strains, locus YOR061W, strain CKA2, active compounds read low 1.02 | S. cerevisiae deletion strains, locus YOR069W, strain VPS5, active compounds read low 1.01 | S. cerevisiae deletion strains, locus YOR070C, strain gyp1, active compounds read low 0.994 | S. cerevisiae deletion strains, locus YOR080W, strain dia2, active compounds read low 0.995 | S. cerevisiae deletion strains, locus YOR083W, strain WHI5, active compounds read low 1.03 | S. cerevisiae deletion strains, locus YOR106W, strain vam3, active compounds read low 0.998 | S. cerevisiae deletion strains, locus YOR136W, strain idh2, active compounds read low 1.02 | S. cerevisiae deletion strains, locus YOR144C, strain elg1, active compounds read low 1 | S. cerevisiae deletion strains, locus YOR184W, strain ser1, active compounds read low 1.08 | S. cerevisiae deletion strains, locus YOR231W, strain MKK1, active compounds read low 1 | S. cerevisiae deletion strains, locus YOR265W, strain rbl2, active compounds read low 1 | S. cerevisiae deletion strains, locus YOR270C, strain vph1, active compounds read low 0.956 | S. cerevisiae deletion strains, locus YOR290C, strain snf2, active compounds read low 1 | S. cerevisiae deletion strains, locus YOR316C, strain cot1, active compounds read low 1.01 | S. cerevisiae deletion strains, locus YPL051W, strain arl3, active compounds read low 1.02 | S. cerevisiae deletion strains, locus YPL055C, strain LGE1, active compounds read low 0.991 | S. cerevisiae deletion strains, locus YPL078C, strain atp4, active compounds read low 1 | S. cerevisiae deletion strains, locus YPL106C, strain sse1, active compounds read low 1.01 | S. cerevisiae deletion strains, locus YPL240C, strain hsp82, active compounds read low 0.997 | S. cerevisiae deletion strains, locus YPL241C, strain CIN2, active compounds read low 1.01 | S. cerevisiae deletion strains, locus YPL256C, strain CLN2, active compounds read low 0.985 | S. cerevisiae deletion strains, locus YPR119W, strain clb2, active compounds read low 1 | S. cerevisiae deletion strains, locus YPR141C, strain kar3, active compounds read low 1.02 | S. cerevisiae deletion strains, locus YPR163C, strain tif3, active compounds read low 1.01 | S. cerevisiae deletion strains, locus YPR167C, strain met16, active compounds read low 1 | S. cerevisiae deletion strains, strain wtn01, active compounds read low 0.992 | S. cerevisiae strains, strain wild type, active compounds read low 1.02

— PubChem BioAssay AID1159580 (chemical genetic matrix, 2015)
